# Results as given in ChEMBL document CHEMBL3988442, “University of Dundee, Small-Polar-MMV Screening Library” (2021).
# Out of some 48,000 compounds screened, about 13,000 (27%) showed an effect of 50% or more. The list shows a part of the results.
# System: Wolbachia pipientis
# Test: Anti-Wolbachia Cell-Based Screen
# Assay type: functional
# Parameters: scale not given: in the data most compounds retested in dose-response had high values
# Conditions: 5 µM
row,Structure (SMILES),Percent Effect
1,C=C(C)COc1ccccc1CNCCc1c[nH]cn1,-1.538%
2,CNC(=O)c1n[nH]c2c1C(c1cccc3nsnc13)CC(=O)N2 (centres undefined),1.687%
3,c1ccc(-n2ncc(CNCC3CCCN3c3cccnn3)n2)cc1 (centres undefined),8.726%
4,CCOc1ncccc1CNC(=O)N1CCCC1c1cccs1 (centres undefined),-31.15%
5,CN1CCc2nc(C3CCCN(C(=O)CC4CCCCC4)C3)ncc2C1 (centres undefined),117.4%
6,CC1CCCCN1CCN(C)C(=O)c1cc(CN2CCC(O)CC2)on1 (centres undefined),0.4872%
7,COc1ccc(CNC[C@H]2COCc3nc4cccnc4n32)cn1,2.273%
8,Cn1cc(C(=O)N2CC[C@@]3(O)CCN(C(=O)C4CCCC4)C[C@H]3C2)cn1,2.716%
9,CC(C)c1nc(C2CCCN2C(=O)c2cnc[nH]2)no1 (centres undefined),-3.664%
10,CC(C(=O)NCc1ccc(N2CCCCCC2)nc1)n1cncn1 (centres undefined),118.8%
11,CC(C)c1csc(C2CCCN(C(=O)c3ccc[nH]3)C2)n1 (centres undefined),7.741%
12,CS(=O)(=O)N1CCO[C@@H]2CCN(C(=O)c3cccs3)CC[C@H]21,-2.724%
13,Cc1nc2c(c(N3CCC(O)(CN4CCCC4)CC3)n1)CCN(C)CC2,-16.37%
14,CCn1[nH]c(C)c2c(C(F)(F)F)cc(=O)nc1-2,-15.52%
15,O=C(N1CCCC1)N1CCOCC2(C1)CN(c1ccccc1)C(=O)CO2 (centres undefined),96.63%
16,COCC1c2c(cnn2CC2CCOCC2)CCN1Cc1ccoc1.O=C(O)C(F)(F)F.O=C(O)C(F)(F)F (centres undefined),-3.551%
17,O=C(NCCc1nnc2n1CCC2)N(Cc1ccco1)C1CCCC1,-12.78%

row,Structure (SMILES),Percent Effect
1,c1csc(-c2nc(CN3CCOC(Cn4cncn4)C3)cs2)c1 (centres undefined),-0.6055%
2,O=C(O)C1(Cc2ccccc2Cl)CCN(c2ncccn2)CC1,4.771%
3,CCC(C(=O)N1CCCN(CCN(C)C)CC1)N1CCCC1=O (centres undefined),-2.353%
4,CC(C)CN1CCN(S(=O)(=O)c2cn(C)cn2)Cc2cccnc21.O=C(O)C(F)(F)F.O=C(O)C(F)(F)F,-3.796%
5,O=C(CN1CCC(c2ccnn2CCO)CC1)NCC1CC1,-5.639%
6,CCc1noc(C2CCCCN2C(=O)c2ccccc2)n1 (centres undefined),1.293%
7,Cc1nn(C)c(Cl)c1CNCc1ccc(OCC(N)=O)cc1,6.399%
8,O=C(c1ccccn1)N1C[C@@H]2CC[C@H](C1)N(C(=O)CCC1CCCC1)C2,-23.02%
9,O=C(NCCC(O)c1ccoc1)Nc1cccs1 (centres undefined),118.3%
10,O=C(NCC1COC2(CCOCC2)O1)c1csc(-c2cccc(Cl)c2)n1 (centres undefined),108.1%
11,Cc1c(CN2CCCC(C(=O)CCc3ccccc3)C2)cc(C#N)n1C (centres undefined),16.56%
12,Cc1cnn(CC2CN(Cc3nc4ccccc4c(=O)[nH]3)CCO2)c1 (centres undefined),128.5%
13,Cc1n[nH]cc1CNc1ccc2c(c1)N(C(=O)OC(C)(C)C)CCC2,-11.3%
14,Cc1nc(C)c(CN2CCC(N(C)Cc3noc(C4CC4)n3)C2)s1 (centres undefined),84.99%
15,CCn1ccnc1CN1CCN(CC(=O)NC(=O)NC2CC2)CC1,-16.24%
16,Cc1ccc2c(c1)C1(CC2)CCN(c2nncs2)CC1,-2.782%
17,Cc1n[nH]cc1CNc1ccc2c(c1)CN(C(=O)OC(C)(C)C)CC2,-19.63%
